JMJD2E inh: qHTS Assay for Inhibitors of Human Jumonji Domain Containing 2E (JMJD2E) | Lysine-specific demethylase 4E (Homo sapiens), B2RXH2 | JMJD2E catalytic domain, FDH-coupled NADH fluorescence (FDH is formaldehyde dehydrogenase) | Potency, µM (doses to about 57.1 µM), without a hit: top-dose activity change, negative = inhibition, hits mostly inhibitors | 1.6% of 230,000 active | AID 2147, 2009;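 further: potency means the concentration at half of the fitted maximal effect; 0% = wells with enzyme and -100% = buffer wells without enzyme; nearly all actives have a fitted effect of over 50% in size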
HPGD inh: qHTS Assay for Inhibitors of HPGD (15-Hydroxyprostaglandin Dehydrogenase); AID 894, 2007; 4.3% of 150,000 active; 15-hydroxyprostaglandin dehydrogenase [NAD(+)] (Homo sapiens), P15428; purified HPGD, NADH fluorescence kinetic, PGE2 substrate; Potency, µM, for inactives: at the highest dose activity change, negative = inhibition, most hits filed as inhibitors; further: potency means the concentration at half of the fitted maximal effect
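20 nM HPGD preincubated 15 min at room temperature with compound in 50 mM Tris-HCl pH 8, 0.01% Tween 20. Started with 1 mM NAD+ and 30 uM prostaglandin E2; NADH fluorescence (360/450 nm) read 5 times over 30-s intervals, last minus first.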
PNC inhibitor: High Content Assay for Compounds that inhibit the Assembly of the Perinucleolar Compartment. PC3M PTB-GFP, PNC prevalence imaging, 16 h; active compounds read low. activity change (PNC), negative = inhibition, % at 10 µM. 3.1% of 140,000 active. AID 2417, 2010;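 active means readout at or below -70, meaning at least 70% loss of cells showing the perinucleolar compartment, a nuclear body marking cancer cells; inconclusive means readout between -30 and a set limit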;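 further: plate controls were DMSO wells for no effect and camptothecin positive control wells for full effect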
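PC3M cells stably expressing PTB-GFP, 750–1000 cells/well, treated 16 h at 37 °C with compound (23 nl of library stock), in duplicate. After paraformaldehyde fixation and Hoechst stain, imaged at 20x; PNC prevalence scored by image analysis.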
ALDH1A1 inh: qHTS Assay for Inhibitors of Aldehyde Dehydrogenase 1 (ALDH1A1); Purified ALDH1A1, NADH fluorescence, propionaldehyde substrate; Potency, µM (top dose mostly 75.3 µM), inactives show at the top dose activity, negative = inhibition, most hits filed as inhibitors; 7.3% of 220,000 active; Aldehyde dehydrogenase 1A1 (Homo sapiens), P00352;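 further: potency means the concentration at half of the fitted maximal effect; plate controls were no enzyme wells and a reference inhibitor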
Target sequence (P00352 whole entry, looked up): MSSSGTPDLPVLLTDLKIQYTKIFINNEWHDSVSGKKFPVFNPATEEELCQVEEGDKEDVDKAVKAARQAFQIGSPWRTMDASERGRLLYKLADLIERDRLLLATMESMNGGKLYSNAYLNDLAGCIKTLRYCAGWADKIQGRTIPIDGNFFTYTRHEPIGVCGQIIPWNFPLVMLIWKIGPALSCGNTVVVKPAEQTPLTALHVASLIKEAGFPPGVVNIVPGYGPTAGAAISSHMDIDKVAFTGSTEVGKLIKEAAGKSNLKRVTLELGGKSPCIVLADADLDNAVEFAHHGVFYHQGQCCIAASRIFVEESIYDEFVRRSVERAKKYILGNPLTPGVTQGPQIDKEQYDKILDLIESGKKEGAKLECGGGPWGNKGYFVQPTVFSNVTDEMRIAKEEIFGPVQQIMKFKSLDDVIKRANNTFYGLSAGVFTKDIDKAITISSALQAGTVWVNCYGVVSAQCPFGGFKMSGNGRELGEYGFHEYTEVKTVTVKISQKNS
Starred values were filed as active, the others as inactive; ? = inconclusive; · = no result shown; [ ] = remark or other dose. Most compounds without a hit are left out; they make up all but 11% or so of the library. Unless noted, the call rests on the fitted dose curve; in most records, active means well fitted inhibition curve with a large enough effect (not every such curve was filed as active); inconclusive means small, poorly fitted or top-dose-only effect, or another doubt; inactive means no such curve, though single readings can be large or run the other way. Unless noted, on the % scale 0 is the no-effect control and ±100 the full control effect.

SMILES	JMJD2E inh	HPGD inh	PNC inhibitor	ALDH1A1 inh
CC(C)C12CC[C@@]3(CC[C@H]4[C@@](C)(CCC[C@]4(C)C(=O)O)[C@@H]3C1)[C@@H](CN)C2	·	-4%	·	?
Cc1ccc(C)c(Cn2cnc3c(cnn3C(C)(C)C)c2=O)c1	6%	22µM*	-1	?
COc1ccc(C(=O)c2ccc(N3CCN(C4CC(=O)NC4=O)CC3)cc2)cc1F (centres undefined)	-4%	?	19	8.9µM*
O=C(NC1CCN(C(=O)N2c3ccccc3Sc3ccccc32)CC1)c1ccccc1F	-13%	-10%	-9	11µM*
Cc1ccc(S(=O)(=O)N/N=C\c2ccc(C)o2)cc1	-13%	-7%	7	-9%
Cc1ccc(C2C(C#N)=C(N)SC(N)=C2C#N)o1	?	?	18	?
O=C(NCCCn1ccnc1)c1ccc(N2CCCCC2)c([N+](=O)[O-])c1	5%	·	·	7.9µM*
Cc1ccc(/C=C/C(=O)NCc2ccc(S(N)(=O)=O)cc2)o1	-7%	·	·	1.8µM*
CCOC(=O)c1c(C)[nH]c(C)c1C(=O)CSc1nc2ccccc2c(=O)n1-c1ccc(Cl)cc1	?	-6%	?	?
O=C(COc1ccc2ccccc2c1)Nc1cccc(C(=O)Nc2ccccc2C(=O)O)c1	1%	?	40	14µM*
Nc1nnc(SCc2cn3cc(Cl)ccc3n2)s1	2%	·	·	7%
Nn1c(SCC(=O)NC2CCCCC2)nnc1C1CC1	12%	-10%	?	24µM*
CC(C)OC(=O)CSc1nc2ccccc2s1	4%	16µM*	-24	11µM*
CCOc1ccc(NC2c3ccccc3C(=O)N2Cc2ccco2)cc1 (centres undefined)	-6%	-21%	-8	5.6µM*
COc1ccc(C(=O)NC(=S)NNC(=O)c2cnccn2)cc1	2%	?	30	18µM*
OCC1(CC2CCCCO2)CCN(Cc2cccc(O)c2)CC1 (centres undefined)	8%	·	·	9%
COc1ccc(NS(=O)(=O)c2cc(-c3nnnn3C)ccc2OC)cc1	3%	-6%	26	0.79µM*
CS(=O)(=O)N(CC(=O)NCC1CCCO1)c1cccc([N+](=O)[O-])c1 (centres undefined)	2%	·	·	11%
Cc1ccc(O)c(C(CC(=O)NCc2cccnc2)c2ccccc2)c1 (centres undefined)	-19%	·	·	16%
O=S(=O)(CCc1ccccc1)/N=C/c1cccs1	-25%	-17%	-103*	?
CC(=O)c1c(N(C)C)ccnc1C(F)(F)F	0%	-12%	6	9%
c1ccc(CSc2ncnc3c2cnn3Cc2ccccc2)cc1	8%	?	-112*	?
Cc1cccc(NC(=S)NNC(=O)c2csc(C(C)C)c2)c1	-15%	-12%	?	13µM*
CCOC(=O)C1CCN(c2c(Nc3ccc(C)c(C)c3)c(=O)c2=O)CC1	6%	·	·	·
CC(=O)c1cccc(NC(=O)c2ccc3c(=O)n4c(nc3c2)CCCCC4)c1	1%	·	·	5µM*
SMILES	JMJD2E inh	HPGD inh	PNC inhibitor	ALDH1A1 inh
CS[C@@H](CC(=O)O)C(=O)O	·	-11%	·	-2%[13.5 µM]
CC(C)c1ccc(NC(=O)CCCN2C(=S)NC(C)(C)CC2C)cc1 (centres undefined)	1%	·	·	5µM*
COc1ccc(Cl)cc1C(=O)NNC(=O)CN1C(=O)C2CC=CCC2C1=O (centres undefined)	10%	·	·	5%
CCOC(=O)NC(=O)/C(C#N)=C(/C)N(C)C	-3%	·	·	?
O=S(=O)(Nc1ncccn1)c1ccc(NC(=S)Nc2ccc(Cl)cc2)cc1	0%	·	·	10µM*
N#Cc1c(-c2ccco2)nc(SCc2ccc(F)cc2)[nH]c1=O	-4%	10µM*	-13	0%
Cc1ccc2cc(C(c3nnnn3Cc3ccccc3)N3CCc4ccccc43)c(=O)[nH]c2c1 (centres undefined)	-16%	-4%	1	18µM*
Fc1cccc(CN2CCN(c3ncccn3)CC2)c1	5%	-14%	14	13µM*
CC(=O)NNC(=S)NC(=O)c1ccc(C)cc1	-10%	·	·	?

Bioassay records deposited in PubChem BioAssay by National Center for Advancing Translational Sciences (NCATS).
